Bioassay records from PubChem.
CHRM1 PAM: human CHRM1 positive allosteric modulation; CHO-K1 hM1, Fluo-8 calcium fluorescence, ACh EC20; 0% = ACh EC20, 100% = maximal ACh; activation, % at 3 µM; 360,000 tested, 0.088% active; AID 588819; in the data active = activation above about 19%, passing the limit was not always enough
Target sequence (P11229 whole entry, looked up): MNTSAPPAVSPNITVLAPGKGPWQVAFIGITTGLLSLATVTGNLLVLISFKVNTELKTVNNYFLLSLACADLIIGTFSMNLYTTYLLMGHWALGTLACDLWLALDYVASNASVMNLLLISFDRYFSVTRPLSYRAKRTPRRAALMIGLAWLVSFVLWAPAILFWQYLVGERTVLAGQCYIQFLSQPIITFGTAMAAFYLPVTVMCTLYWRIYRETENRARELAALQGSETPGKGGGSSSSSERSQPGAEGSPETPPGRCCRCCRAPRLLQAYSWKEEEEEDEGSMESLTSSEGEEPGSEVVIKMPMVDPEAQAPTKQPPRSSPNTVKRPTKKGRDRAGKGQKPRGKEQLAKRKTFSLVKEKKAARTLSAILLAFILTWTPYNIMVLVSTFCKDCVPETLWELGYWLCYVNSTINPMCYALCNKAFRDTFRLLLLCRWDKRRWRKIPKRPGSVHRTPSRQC
M1 ag parental: M1 agonist counterscreen hit in parental CHO-K1 cells; activation, % at 3 µM; 360,000 tested, 0.48% active; Fluo-8 calcium fluorescence; scaled to maximal ATP response, vehicle zero; in the data active = activation above about 15%;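 note: untransfected CHO-K1 host cells lacking M1 receptor as counterscreen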
M1 antag: blocks human M1 muscarinic receptor; P11229; CHO-K1 hM1, Fluo-8 calcium fluorescence, ACh EC80 antagonist; inhibition, % at 3 µM; 360,000 tested, 1.3% active; AID 588852;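 active = percent inhibition above its own plate's cutoff, namely the mean of that plate's compound wells plus 3 SD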;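 note: peak over basal fluorescence ratio during 140 s after agonist addition; 0% = ACh EC80 plus DMSO and 100% = DMSO alone without agonist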
M1 PAM parental: counter-screen for M1 PAMs: effect in parental CHO-K1 cells; activation, % at 3 µM; ATP EC20, Fluo-8 calcium fluorescence; 0% at ATP EC20, 100% at ATP max; 360,000 tested, 0.02% active;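 active = activation above the run cutoff, the mean activation of all test compounds plus 3 SD, cut at about 40% in these data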;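 note: peak over basal fluorescence ratio in a 140 s read after ATP addition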
CHO-K1 Ca antag: M1 antagonist counterscreen hit in parental CHO-K1 cells; ATP-induced calcium, Fluo-8 fluorescence; AID 602250; inhibition, % at 3 µM; 360,000 tested, 0.6% active;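 active = inhibition above a per-plate cutoff, the plate's mean sample inhibition plus 3 SD, cut at about 24% in these data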;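 note: 0% = DMSO plus EC80 ATP and 100% = DMSO alone without ATP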
CHRM1 agonist: activates human CHRM1 receptor | P11229 | 360,000 tested, 0.33% active | activation, % at 3 µM | CHO-K1 hM1, Fluo-8 calcium fluorescence, agonist mode; 0% DMSO, 100% acetylcholine EC100;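 active = activation above the run's mean compound activation plus 3 SD, cut at about 16% in these data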;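 note: peak over basal fluorescence ratio within a 140 s kinetic read after compound addition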
Numbers without * were called inactive; . = no result given. Most compounds without a hit are left out; they make up all but 2.3% or so of the library.

SMILES | CHRM1 PAM | M1 ag parental | M1 antag | M1 PAM parental | CHO-K1 Ca antag | CHRM1 agonist
O=C(c1cc2cc(Cl)ccc2[nH]1)N1CCC2(CC1)OCCO2 | 20 | 1 | -10 | 2 | -7 | 1
C[C@]12CC[C@@H](O)CC1=CCC1C2CC[C@@]2(C)C1CC[C@@H]2N (stereo not given in full) | -20 | 1 | 26* | 7 | -8 | -9
CN1/C(=C\C=Nc2ccccc2)C(C)(C)c2ccccc21 | -5 | 1 | 10 | -18 | 4 | -3
NC1CC2CCCCC2CC1(O)c1ccccc1 (stereo not given) | 2 | 0 | -7 | -4 | -5 | -2
O=C(c1cc(=O)[nH]c2ccc(Br)cc12)N1CCC2(CC1)OCCO2 | 5 | 0 | -10 | -6 | 26* | -2
O=C1Nc2ccc(Br)cc2C(c2ccccc2)=NC1O (stereo not given) | 17 | 0 | -3 | -8 | 7 | 2
CCC[N+]12CCC(CC1)C(C(O)(c1ccccc1)c1ccccc1)C2 (stereo not given) | -24 | 0 | 60* | 4 | -7 | -9
CCN(CC)CCOC(=O)c1ccc(N=Cc2c(O)[nH]c(=O)[nH]c2=O)cc1 | -15 | 0 | 22* | -6 | 24* | -7
N#CC1=C(N)Oc2c(c(=O)oc3ccccc23)C1c1cccnc1 (stereo not given) | 6 | 0 | -12 | 6 | -11 | -2
Nc1c2c(nc3sc4c(c13)CCCC4)CCCCC2 | -20 | 4 | 36* | 27 | -13 | -3
Cc1onc(-c2c(Cl)cccc2Cl)c1C(=O)Nc1ccc2c(C(F)(F)F)cc(=O)oc2c1 | 3 | 0 | -2 | -4 | -9 | -3
Cc1ccc(C(=O)C2CN3CCC2CC3)cc1 (stereo not given) | -7 | 0 | 28* | 16 | -9 | 1
COC1C(O)C(C)OC(OC2C(Oc3cccc4c(O)c5c(=O)oc6ccc(C)c7c(=O)oc(c34)c5c67)OC(C)C(O)C2O)C1O (stereo not given) | 0 | 0 | 3 | 0 | 4 | -1
CCC(c1nnnn1-c1ccc2c(c1)OCCO2)N1CCC2(CC1)C(=O)NCN2c1ccccc1 (stereo not given) | -9 | 3 | -5 | -7 | -2 | -1
CC(=O)N1CCC(N2CCCC(C(=O)c3cccc(Cl)c3)C2)CC1 (stereo not given) | -34 | 0 | 48* | 19 | -5 | -14
CC(=NCCO)c1c(O)n(C2CCCCC2)c(=O)[nH]c1=O | 4 | 0 | -1 | 16 | -13 | -2
CN1CCCC1C(O)(c1ccccc1)c1ccccc1 (stereo not given) | -7 | 2 | 4 | 22 | -39 | -4
O=C1NC(=O)C(=Cc2ccc(-c3ccc(F)cc3O)o2)C(=O)N1 | 0 | 5 | 47* | 26 | -11 | 38*
CCN(CCCl)c1cc(CN(C)C)cc(NC(=O)c2ccc(C(=O)Nc3cc(CN(C)C)cc(N(CC)CCCl)c3)cc2)c1 | 5 | 1 | -8 | 17 | -12 | -8
CCOC(=O)C1(CCc2ccccc2)CCN(Cc2cccc3c2OCO3)CC1 | -34 | 5 | 34* | -3 | 10 | -13
C[N+]12CCC(CC1)C(C(O)(c1ccccc1)c1cccs1)C2 (stereo not given) | -23 | 2 | 99* | 25 | -13 | -8
CCN1CCc2ccccc2C1 | 3 | 1 | -4 | 11 | -4 | -4
C[N+]1(C)[C@@H]2CC[C@H]1CC(OC(=O)[C@@H](CO)c1ccccc1)C2 (stereo not given in full) | -29 | 0 | 102* | -7 | 18 | -9
O=C1NCN(c2ccccc2)C12CCN(C(c1cccc3ccccc13)c1nnnn1C1CCCCC1)CC2 (stereo not given) | 7 | 0 | -25 | 21 | -21 | -1
C[C@]12CC[C@H](N)CC1=CCC1C2CC[C@@]2(C)C1CC[C@@H]2O (stereo not given in full) | 1 | 2 | -5 | 19 | -13 | -6
SMILES | CHRM1 PAM | M1 ag parental | M1 antag | M1 PAM parental | CHO-K1 Ca antag | CHRM1 agonist
Oc1ccc(O)c2c1C1(Cl)C(Cl)=C(Cl)C2(Cl)C1(Cl)Cl | -6 | 1 | 0 | 2 | -5 | 0
CC[N+](C)(CC)CCCOC(=O)C(O)(c1ccccc1)C1CCCCC1 (stereo not given) | -23 | 0 | 96* | 32 | -9 | -9
Cc1nn(-c2ccccc2)c(Cl)c1C1C(C#N)=C(N)Oc2c1c(=O)oc1ccccc21 (stereo not given) | -6 | 0 | 4 | -6 | 25* | -3
CSCCC(c1nnnn1C1CCCC1)N1CCC(n2c(=O)[nH]c3ccccc32)CC1 (stereo not given) | -8 | 7 | -5 | 3 | -10 | -1
O=c1[nH]c(=S)n(CCC2=CCCCC2)c(O)c1C=NCCCn1ccnc1 | -17 | 0 | 30* | -6 | 25* | -5
Cc1nc2ccccn2c1P(=S)(c1ccccc1)c1ccccc1 | -7 | 0 | -6 | 0 | -2 | -9
COc1ccc2c(c1)C1(C(=O)O)CC=CCC1(C(=O)O)C2 (stereo not given) | 2 | 0 | -13 | 6 | -8 | 1
CN1C2CCC1CC(OC(=O)c1cc(Cl)cc(Cl)c1)C2 (stereo not given) | -22 | 2 | 47* | 32 | -13 | -4
CNc1cc(Cl)c2nonc2c1[N+](=O)[O-] | 1 | -1 | 25* | -17 | 38* | -1
CS(=O)(=O)c1ccc(C2=C(CNC(=O)c3ccncc3)[C@H]3CC[C@@H](C2)N3CCOc2ccccc2)cc1 | -19 | 0 | 29* | -5 | -9 | -11
O=C(Cc1ccccc1)OCCN1CCCCC1 | -20 | 0 | 34* | 0 | -2 | -6
NC(N)=Nc1ccc2[nH]c3c(c2c1)C[C@@]1(O)[C@H]2Cc4ccc(O)c5c4[C@@]1(CCN2CC1CC1)C3O5 (stereo not given in full) | -28 | 0 | 39 | -6 | -7 | -14
CCOP(=O)(NC(C)C)Oc1ccc(SC)c(C)c1 (stereo not given) | 15 | 0 | -12 | 9 | -15 | -5
C[N+]1(C)CCC(OC(=O)C(c2ccccc2)c2ccccc2)CC1 | -25 | 0 | 96* | 7 | 1 | -8
COc1ccc(C(c2nnnn2-c2ccc3c(c2)OCCO3)N2CCC3(CC2)C(=O)NCN3c2ccccc2)cc1 (stereo not given) | 8 | 3 | -30 | -1 | -11 | 4
CC1CN1c1cc2c(c3c1ccn3C)C1CCC2C1 (stereo not given) | 26* | 0 | -47 | 14 | 11 | 0
CCCC[N+]12CCC(CC1)C(C(O)(c1ccccc1)c1ccccc1)C2 (stereo not given) | -18 | 0 | 32 | -18 | 14 | -7
COC(=O)C1=C(c2ccc(F)cc2OCc2ccccc2)C[C@@H]2CC[C@H]1N2C(=O)N1CCC(C)CC1 | -39 | -1 | 78* | 3 | 5 | -14
CC1=C(C)CC2(CC1)C(=O)NC(=O)NC2=O | 5 | 2 | -13 | 17 | -12 | -3
O=C1NCN(c2ccccc2)C12CCN(C(c1ccnc3ccccc13)c1nnnn1-c1ccc3c(c1)OCCO3)CC2 (stereo not given) | -6 | 6 | -10 | 3 | -9 | -3
